Measured values as given in PMC7862700, “An all-to-all approach to the identification of sequence-specific readers for epigenetic DNA modifications on cytosine”.

Columns and labels:
Experiment in all cases: DAPPL (digital affinity profiling via proximity ligation, sequencing); 10 mM Tris-HCl pH 7.5, 50 mM NaCl, 1 mM DTT, 4% glycerol, room temperature, 30 min; GST-TFs on glutathione beads, 16-mer random dsDNA library, 0.1% formaldehyde crosslink after washing; high values mean tight binding
[1] = biological target: T1, FEV (Homo sapiens, UniProt Q99581 1-238); settings: protein: recombinant; tags: N-terminal GST; dsDNA, one strand shown
T1 sequence: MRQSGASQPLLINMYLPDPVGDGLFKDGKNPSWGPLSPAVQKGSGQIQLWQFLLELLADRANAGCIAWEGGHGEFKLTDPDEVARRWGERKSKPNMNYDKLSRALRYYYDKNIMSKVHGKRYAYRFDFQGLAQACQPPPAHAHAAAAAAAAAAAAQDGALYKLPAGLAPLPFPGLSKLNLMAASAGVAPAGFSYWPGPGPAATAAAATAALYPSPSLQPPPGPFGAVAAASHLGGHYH
Summary of the method: (§1)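 Human transcription factors fused to GST were expressed in yeast, captured on glutathione beads, given DNA barcodes and pooled with a GST-only negative control. Pools were incubated with 200 nmole of a 16-mer random double-stranded DNA library in Tris/NaCl/DTT/glycerol buffer at room temperature for 30 min. They were then washed, crosslinked with 0.1% formaldehyde, proximity-ligated (BsaI/T4 ligase, 1 h, 37 °C), PCR-amplified and sequenced on an Illumina NextSeq500. Binding signal is each 6-mer's read frequency for a factor divided by its frequency for the GST control.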

[2] = biological target: ETV5 (Homo sapiens, UniProt P41161 1-510); settings: protein: recombinant; tags: N-terminal GST; dsDNA, one strand shown
Sequence of ETV5 (P41161 whole entry): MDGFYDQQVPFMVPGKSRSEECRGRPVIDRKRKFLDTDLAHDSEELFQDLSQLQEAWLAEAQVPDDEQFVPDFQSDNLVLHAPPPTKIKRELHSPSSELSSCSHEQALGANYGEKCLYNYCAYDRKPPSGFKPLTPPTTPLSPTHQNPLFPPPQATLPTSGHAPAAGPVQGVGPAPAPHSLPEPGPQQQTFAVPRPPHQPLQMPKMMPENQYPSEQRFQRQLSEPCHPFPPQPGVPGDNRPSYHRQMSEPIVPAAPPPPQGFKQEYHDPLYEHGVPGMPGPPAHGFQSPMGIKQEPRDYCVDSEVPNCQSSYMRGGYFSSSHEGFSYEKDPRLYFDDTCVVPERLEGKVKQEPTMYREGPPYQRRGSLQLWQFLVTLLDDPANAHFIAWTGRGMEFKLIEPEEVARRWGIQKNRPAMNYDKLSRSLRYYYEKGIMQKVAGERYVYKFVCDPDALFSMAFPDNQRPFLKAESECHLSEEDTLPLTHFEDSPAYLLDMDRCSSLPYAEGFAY
Summary of the method: as §1

[3] = biological target: HSF1 (Homo sapiens, UniProt Q00613 1-529); settings: protein: recombinant; tags: N-terminal GST; chain copies: 3; dsDNA, one strand shown
Sequence of HSF1 (Q00613 whole entry): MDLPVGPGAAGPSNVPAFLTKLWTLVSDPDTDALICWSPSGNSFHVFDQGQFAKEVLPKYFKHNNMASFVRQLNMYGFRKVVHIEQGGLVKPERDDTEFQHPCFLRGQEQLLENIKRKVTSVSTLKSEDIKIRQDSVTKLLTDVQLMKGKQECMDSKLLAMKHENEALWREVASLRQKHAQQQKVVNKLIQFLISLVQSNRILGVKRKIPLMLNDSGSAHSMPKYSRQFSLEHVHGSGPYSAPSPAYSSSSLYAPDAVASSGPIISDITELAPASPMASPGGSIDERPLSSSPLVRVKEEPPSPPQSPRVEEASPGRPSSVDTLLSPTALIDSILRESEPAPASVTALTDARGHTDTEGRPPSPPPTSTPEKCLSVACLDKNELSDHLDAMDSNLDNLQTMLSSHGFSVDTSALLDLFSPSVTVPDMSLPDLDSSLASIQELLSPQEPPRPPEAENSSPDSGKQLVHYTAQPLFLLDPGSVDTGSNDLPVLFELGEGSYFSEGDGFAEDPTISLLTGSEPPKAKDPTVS
Summary of the method: as §1

[4] = biological target: T2, SPIC (Homo sapiens, UniProt Q8N5J4 1-248); settings: protein: recombinant; tags: N-terminal GST; dsDNA, one strand shown
T2 sequence: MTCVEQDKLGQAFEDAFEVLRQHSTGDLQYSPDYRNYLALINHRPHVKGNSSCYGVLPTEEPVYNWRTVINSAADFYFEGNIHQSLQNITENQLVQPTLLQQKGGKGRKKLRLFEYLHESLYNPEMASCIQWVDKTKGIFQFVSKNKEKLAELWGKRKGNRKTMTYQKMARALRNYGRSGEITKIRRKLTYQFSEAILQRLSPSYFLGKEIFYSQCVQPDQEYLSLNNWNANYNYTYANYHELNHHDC
Summary of the method: as §1

[5] = biological target: ELF4 (Homo sapiens, UniProt Q99607 1-663); settings: protein: recombinant; tags: N-terminal GST; dsDNA, one strand shown
Sequence of ELF4 (Q99607 whole entry): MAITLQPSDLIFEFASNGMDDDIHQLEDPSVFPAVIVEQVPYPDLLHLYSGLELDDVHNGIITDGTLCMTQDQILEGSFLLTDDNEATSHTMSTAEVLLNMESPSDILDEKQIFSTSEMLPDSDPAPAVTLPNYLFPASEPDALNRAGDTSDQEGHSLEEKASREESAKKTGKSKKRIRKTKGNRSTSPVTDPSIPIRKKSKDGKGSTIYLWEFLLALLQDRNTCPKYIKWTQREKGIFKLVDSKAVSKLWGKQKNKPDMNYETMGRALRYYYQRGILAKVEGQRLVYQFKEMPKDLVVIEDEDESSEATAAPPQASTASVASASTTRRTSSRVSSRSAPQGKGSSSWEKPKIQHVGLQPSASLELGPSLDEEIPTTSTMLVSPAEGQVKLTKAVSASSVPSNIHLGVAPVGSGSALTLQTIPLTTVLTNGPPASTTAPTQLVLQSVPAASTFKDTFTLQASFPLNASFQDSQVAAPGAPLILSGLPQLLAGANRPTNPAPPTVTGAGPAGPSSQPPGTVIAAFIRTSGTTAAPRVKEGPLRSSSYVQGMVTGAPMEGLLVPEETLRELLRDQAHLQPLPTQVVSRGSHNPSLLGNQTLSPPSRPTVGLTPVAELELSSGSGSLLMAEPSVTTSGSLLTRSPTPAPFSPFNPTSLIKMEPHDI
Summary of the method: as §1

[6] = biological target: T3, ELK4 (Homo sapiens, UniProt P28324-2 1-405); settings: protein: recombinant; tags: N-terminal GST; dsDNA, one strand shown
T3 sequence: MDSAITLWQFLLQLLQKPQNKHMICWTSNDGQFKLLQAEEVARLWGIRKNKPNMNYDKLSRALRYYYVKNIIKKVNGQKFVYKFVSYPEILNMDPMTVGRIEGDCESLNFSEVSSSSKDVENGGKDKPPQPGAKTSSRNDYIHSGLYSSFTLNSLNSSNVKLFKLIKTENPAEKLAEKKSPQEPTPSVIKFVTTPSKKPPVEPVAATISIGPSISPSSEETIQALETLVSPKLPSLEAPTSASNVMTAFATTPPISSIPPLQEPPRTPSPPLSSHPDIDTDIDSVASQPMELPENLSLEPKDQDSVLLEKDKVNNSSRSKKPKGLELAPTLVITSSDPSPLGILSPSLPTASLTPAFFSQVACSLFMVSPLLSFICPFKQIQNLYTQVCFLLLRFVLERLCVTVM
Summary of the method: as §1

[7] = biological target: T4, ETV2 (Homo sapiens, UniProt O00321 1-342); settings: protein: recombinant; tags: N-terminal GST; dsDNA, one strand shown
T4 sequence: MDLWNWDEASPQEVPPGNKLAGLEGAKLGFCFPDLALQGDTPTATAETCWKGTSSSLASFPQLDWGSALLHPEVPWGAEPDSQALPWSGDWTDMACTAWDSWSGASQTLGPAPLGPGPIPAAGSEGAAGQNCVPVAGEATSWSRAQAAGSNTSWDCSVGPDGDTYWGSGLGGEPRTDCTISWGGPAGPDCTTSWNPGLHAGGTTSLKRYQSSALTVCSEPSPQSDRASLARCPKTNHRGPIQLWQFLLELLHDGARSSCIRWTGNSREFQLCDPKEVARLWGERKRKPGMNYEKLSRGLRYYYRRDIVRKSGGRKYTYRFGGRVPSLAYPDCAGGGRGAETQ
Summary of the method: as §1

[8] = biological target: T5, ELF3 (Homo sapiens, UniProt P78545 1-371); settings: protein: recombinant; tags: N-terminal GST; dsDNA, one strand shown
T5 sequence: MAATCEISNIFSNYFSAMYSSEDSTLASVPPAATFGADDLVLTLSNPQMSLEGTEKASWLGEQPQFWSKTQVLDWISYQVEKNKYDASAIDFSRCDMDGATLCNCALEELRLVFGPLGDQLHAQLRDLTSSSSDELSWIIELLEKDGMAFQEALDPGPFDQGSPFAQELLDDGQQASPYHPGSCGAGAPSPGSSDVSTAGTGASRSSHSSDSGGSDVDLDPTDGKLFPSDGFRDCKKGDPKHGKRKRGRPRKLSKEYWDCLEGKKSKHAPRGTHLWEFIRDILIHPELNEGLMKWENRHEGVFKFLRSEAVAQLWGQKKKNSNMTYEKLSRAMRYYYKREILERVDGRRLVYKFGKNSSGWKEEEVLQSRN
Summary of the method: as §1

[9] = biological target: CRX (Homo sapiens, UniProt O43186 1-299); settings: protein: recombinant; tags: N-terminal GST; dsDNA, one strand shown
Sequence of CRX (O43186 whole entry): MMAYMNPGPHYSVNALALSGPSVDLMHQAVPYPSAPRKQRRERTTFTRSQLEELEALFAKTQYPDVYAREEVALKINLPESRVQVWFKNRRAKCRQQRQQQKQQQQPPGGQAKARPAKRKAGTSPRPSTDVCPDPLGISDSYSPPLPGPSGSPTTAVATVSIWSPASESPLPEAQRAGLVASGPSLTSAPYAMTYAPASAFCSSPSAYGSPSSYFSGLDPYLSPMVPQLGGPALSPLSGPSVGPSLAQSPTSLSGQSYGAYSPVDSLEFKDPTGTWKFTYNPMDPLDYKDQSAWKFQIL
Summary of the method: as §1

[10] = biological target: ETV1 (Homo sapiens, UniProt P50549 1-477); settings: protein: recombinant; tags: N-terminal GST; dsDNA, one strand shown
Sequence of ETV1 (P50549 whole entry): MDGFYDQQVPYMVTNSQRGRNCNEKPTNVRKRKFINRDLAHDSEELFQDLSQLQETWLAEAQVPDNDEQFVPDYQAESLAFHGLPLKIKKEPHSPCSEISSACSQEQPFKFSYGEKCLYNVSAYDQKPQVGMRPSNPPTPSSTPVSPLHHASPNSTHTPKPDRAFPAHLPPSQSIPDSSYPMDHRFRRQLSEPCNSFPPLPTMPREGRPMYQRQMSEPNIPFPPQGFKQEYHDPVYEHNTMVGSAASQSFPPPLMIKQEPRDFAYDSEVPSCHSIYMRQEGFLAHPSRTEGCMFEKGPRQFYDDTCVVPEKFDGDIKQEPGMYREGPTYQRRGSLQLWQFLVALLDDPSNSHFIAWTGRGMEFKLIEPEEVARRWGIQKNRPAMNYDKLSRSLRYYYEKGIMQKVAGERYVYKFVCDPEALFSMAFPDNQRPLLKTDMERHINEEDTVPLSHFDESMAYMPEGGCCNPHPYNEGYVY
Summary of the method: as §1

[11] = biological target: T6, ERF (Homo sapiens, UniProt P50548 1-548); settings: protein: recombinant; tags: N-terminal GST; dsDNA, one strand shown
T6 sequence: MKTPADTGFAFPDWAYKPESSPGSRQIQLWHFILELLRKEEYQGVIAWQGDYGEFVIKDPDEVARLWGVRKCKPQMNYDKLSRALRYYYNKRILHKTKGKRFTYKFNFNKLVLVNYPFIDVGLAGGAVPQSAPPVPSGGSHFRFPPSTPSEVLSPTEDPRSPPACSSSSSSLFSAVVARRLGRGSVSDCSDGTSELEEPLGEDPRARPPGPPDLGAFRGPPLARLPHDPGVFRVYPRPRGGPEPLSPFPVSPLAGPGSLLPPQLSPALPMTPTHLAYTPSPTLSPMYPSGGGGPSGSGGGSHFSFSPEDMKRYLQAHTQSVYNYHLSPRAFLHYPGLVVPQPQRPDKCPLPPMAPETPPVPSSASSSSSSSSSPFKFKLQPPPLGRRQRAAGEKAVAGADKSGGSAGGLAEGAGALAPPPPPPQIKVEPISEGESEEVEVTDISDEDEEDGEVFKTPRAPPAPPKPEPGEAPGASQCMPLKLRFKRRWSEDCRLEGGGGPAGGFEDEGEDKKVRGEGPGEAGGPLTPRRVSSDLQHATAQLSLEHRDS
Summary of the method: as §1

[12] = biological target: T7, ETV3L (Homo sapiens, UniProt Q6ZN32 1-361); settings: protein: recombinant; tags: N-terminal GST; dsDNA, one strand shown
T7 sequence: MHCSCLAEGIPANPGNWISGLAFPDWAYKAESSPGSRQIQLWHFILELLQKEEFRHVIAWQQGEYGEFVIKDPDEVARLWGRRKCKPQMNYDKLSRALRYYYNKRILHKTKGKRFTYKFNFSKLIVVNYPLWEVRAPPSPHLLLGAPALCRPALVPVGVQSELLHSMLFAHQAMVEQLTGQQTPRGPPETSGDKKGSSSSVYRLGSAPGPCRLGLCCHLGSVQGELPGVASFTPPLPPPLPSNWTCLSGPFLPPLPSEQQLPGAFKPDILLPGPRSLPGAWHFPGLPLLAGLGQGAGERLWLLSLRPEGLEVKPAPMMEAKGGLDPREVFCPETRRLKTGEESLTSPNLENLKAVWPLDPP
Summary of the method: as §1

[13] = biological target: T8, ETS2 (Homo sapiens, UniProt P15036 1-469); settings: protein: recombinant; tags: N-terminal GST; dsDNA, one strand shown
T8 sequence: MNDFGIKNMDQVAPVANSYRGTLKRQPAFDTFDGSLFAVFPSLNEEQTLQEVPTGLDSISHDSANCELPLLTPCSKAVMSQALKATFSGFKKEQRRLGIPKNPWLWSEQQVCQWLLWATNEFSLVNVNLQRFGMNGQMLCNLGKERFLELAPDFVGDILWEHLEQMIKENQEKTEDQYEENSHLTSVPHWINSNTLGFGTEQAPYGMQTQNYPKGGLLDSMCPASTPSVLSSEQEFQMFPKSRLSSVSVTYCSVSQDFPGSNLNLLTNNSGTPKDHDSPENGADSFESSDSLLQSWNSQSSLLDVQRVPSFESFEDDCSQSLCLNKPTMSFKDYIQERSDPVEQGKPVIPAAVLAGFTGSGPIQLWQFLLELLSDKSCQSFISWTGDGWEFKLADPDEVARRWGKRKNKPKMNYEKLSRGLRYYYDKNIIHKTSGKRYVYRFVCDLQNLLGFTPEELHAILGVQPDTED
Summary of the method: as §1

[14] = biological target: T9, SPDEF (Homo sapiens, UniProt O95238 1-335); settings: protein: recombinant; tags: N-terminal GST; dsDNA, one strand shown
T9 sequence: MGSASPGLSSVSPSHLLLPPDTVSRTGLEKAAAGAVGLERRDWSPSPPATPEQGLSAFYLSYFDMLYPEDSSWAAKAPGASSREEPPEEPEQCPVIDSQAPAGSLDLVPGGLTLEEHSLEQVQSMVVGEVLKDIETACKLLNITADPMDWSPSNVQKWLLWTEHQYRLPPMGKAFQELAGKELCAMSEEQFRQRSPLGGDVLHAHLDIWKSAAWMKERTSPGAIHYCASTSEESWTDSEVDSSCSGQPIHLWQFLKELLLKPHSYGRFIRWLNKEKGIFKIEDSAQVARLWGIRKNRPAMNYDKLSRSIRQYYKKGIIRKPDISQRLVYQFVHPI
Summary of the method: as §1

[15] = biological target: T10, ETV7 (Homo sapiens, UniProt Q9Y603 1-341); settings: protein: recombinant; tags: N-terminal GST; dsDNA, one strand shown
T10 sequence: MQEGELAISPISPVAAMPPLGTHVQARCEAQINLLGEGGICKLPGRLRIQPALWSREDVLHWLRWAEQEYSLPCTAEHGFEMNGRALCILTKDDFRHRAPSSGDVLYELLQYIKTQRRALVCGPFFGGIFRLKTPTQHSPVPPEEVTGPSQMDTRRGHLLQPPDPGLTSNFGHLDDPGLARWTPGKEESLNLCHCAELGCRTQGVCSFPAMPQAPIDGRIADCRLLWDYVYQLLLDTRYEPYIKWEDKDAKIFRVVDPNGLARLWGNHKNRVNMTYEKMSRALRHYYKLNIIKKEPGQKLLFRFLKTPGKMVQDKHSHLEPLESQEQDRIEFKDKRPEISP
Summary of the method: as §1

[16] = biological target: T11, ELF5 (Homo sapiens, UniProt Q9UKW6-2 1-255); settings: protein: recombinant; tags: N-terminal GST; dsDNA, one strand shown
T11 sequence: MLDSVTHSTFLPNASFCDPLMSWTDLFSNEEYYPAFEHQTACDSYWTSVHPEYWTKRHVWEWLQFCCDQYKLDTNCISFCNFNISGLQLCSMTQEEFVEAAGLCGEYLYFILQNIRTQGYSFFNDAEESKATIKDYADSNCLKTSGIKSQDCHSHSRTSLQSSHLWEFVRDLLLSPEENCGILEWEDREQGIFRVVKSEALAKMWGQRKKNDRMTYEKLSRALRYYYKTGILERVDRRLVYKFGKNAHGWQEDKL
Summary of the method: as §1

[17] = biological target: T12, ETV3 (Homo sapiens, UniProt P41162-2 1-143); settings: protein: recombinant; tags: N-terminal GST; dsDNA, one strand shown
T12 sequence: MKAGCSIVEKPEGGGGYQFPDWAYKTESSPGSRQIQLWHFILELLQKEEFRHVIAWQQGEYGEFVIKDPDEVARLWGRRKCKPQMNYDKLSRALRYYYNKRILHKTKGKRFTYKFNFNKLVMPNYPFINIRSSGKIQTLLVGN
Summary of the method: as §1

Sequence: GGTCTT
- binding signal [1]: 1.07 fold enrichment (6-mer frequency, TF over GST control)
- binding signal [2]: 1.14 fold enrichment (6-mer frequency, TF over GST control)
- binding signal [3]: 1.05 fold enrichment (6-mer frequency, TF over GST control)
- binding signal [4]: 1.02 fold enrichment (6-mer frequency, TF over GST control)
- binding signal [5]: 1.15 fold enrichment (6-mer frequency, TF over GST control)
- binding signal [6]: 1.11 fold enrichment (6-mer frequency, TF over GST control)
- binding signal [7]: 1.08 fold enrichment (6-mer frequency, TF over GST control)
- binding signal [8]: 1.04 fold enrichment (6-mer frequency, TF over GST control)
- binding signal [9]: 1.15 fold enrichment (6-mer frequency, TF over GST control)
- binding signal [10]: 1.11 fold enrichment (6-mer frequency, TF over GST control)
- binding signal [11]: 1.22 fold enrichment (6-mer frequency, TF over GST control)
- binding signal [12]: 1.07 fold enrichment (6-mer frequency, TF over GST control)
- binding signal [13]: 1.23 fold enrichment (6-mer frequency, TF over GST control)
- binding signal [14]: 1.12 fold enrichment (6-mer frequency, TF over GST control)
- binding signal [15]: 1.19 fold enrichment (6-mer frequency, TF over GST control)
- binding signal [16]: 1.2 fold enrichment (6-mer frequency, TF over GST control)
- binding signal [17]: 1.16 fold enrichment (6-mer frequency, TF over GST control)
